Sampled rows, rich in hits. Any-hit rate of the full collection: about 10%.
LMNA splice mod – LMNA splicing modulation; HeLa LMNA splicing GFP/RFP minigene ratio, 48 h; Potency, µM (top dose mostly 46.1 µM), for inactives: top-dose ratio change, negative = inhibition, usual class: inhibitors; actives 0.01% (n = 200,000); AID 1487; active means well fitted inhibition curve with a large enough effect in the signal ratio, with a control signal flat, not every such curve was filed as active; inconclusive means small, poorly fitted or top-dose-only effect, or effect the other way, or a change in a side signal; the % refers to the signal ratio; further: potency means the concentration at half of the fitted maximal effect
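Read-out is the ratio of GFP to DsRed2 object intensity, acquired by 488 nm laser-scanning cytometry on HeLa lamin A-EGFP minigene reporter cells. Compound incubation 48 hrs at 37 °C in Opti-MEM with 2% FBS; DMSO 0.5% final.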
Luc counter – blocks Kinase-Glo luciferase, a counter-screen artifact; Q27757; Kinase-Glo luciferase, ATP luminescence, 8 min; Potency, µM (series often up to 38.3 µM), for inactives: top-dose activity change, negative = inhibition, actives largely listed as inhibitors; actives 0.28% (n = 200,000); AID 1379; active means well fitted inhibition curve with a large enough effect; inconclusive means small, poorly fitted or top-dose-only effect; further: potency means the concentration at half of the fitted maximal effect; nearly all actives have a fitted effect of over 60% in size
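Luminescence was the read-out, taken after 8-minute incubation at ambient temperature. Luciferase turned over luciferin with 10 uM ATP in imidazole pH 7.2 buffer containing KCl, MgCl2, Tween 20 and BSA.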
ALDH1A1 inh – inhibitors of human aldehyde dehydrogenase 1A1; P00352; Purified ALDH1A1, NADH fluorescence, propionaldehyde substrate; Potency, µM (top dose mostly 75.3 µM), for the others: at the highest dose activity, negative = inhibition, most hits filed as inhibitors; actives 7.3% (n = 220,000);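 further: potency means the concentration at half of the fitted maximal effect; plate controls were no enzyme wells and a reference inhibitor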
Target sequence (P00352 whole entry, looked up): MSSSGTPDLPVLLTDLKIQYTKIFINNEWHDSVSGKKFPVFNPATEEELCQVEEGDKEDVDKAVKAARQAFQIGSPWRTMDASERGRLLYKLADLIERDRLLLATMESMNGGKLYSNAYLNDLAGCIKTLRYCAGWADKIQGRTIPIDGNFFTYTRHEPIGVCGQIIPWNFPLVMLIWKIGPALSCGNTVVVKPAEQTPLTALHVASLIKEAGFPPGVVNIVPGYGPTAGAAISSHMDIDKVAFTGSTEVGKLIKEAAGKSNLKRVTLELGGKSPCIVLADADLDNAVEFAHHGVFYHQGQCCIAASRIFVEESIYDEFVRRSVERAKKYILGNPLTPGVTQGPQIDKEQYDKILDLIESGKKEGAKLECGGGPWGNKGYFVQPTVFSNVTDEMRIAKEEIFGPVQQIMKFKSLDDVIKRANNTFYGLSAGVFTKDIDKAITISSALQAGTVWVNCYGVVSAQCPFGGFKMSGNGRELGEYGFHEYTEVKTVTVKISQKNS
PNC assembly inh – blocks assembly of the perinucleolar compartment; activity change (PNC), negative = inhibition, % at 10 µM; PC3M PTB-GFP, PNC prevalence imaging, 16 h; hits give low values; actives 3.1% (n = 140,000);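 active means readout at or below -70, meaning at least 70% loss of cells showing the perinucleolar compartment, a nuclear body marking cancer cells; inconclusive means readout between -30 and a set limit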;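 further: plate controls were DMSO wells for no effect and camptothecin positive control wells for full effect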
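Compounds are pinned in duplicate onto adhered PC3M cells stably expressing GFP-tagged PTB and incubated 16 h at 37 C. Cells are then fixed, nuclei stained with Hoechst, and PNC-positive cells counted.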
HPGD inh – blocks human HPGD enzyme activity. Potency, µM, without a hit: at the highest dose activity change, negative = inhibition, most hits filed as inhibitors. purified HPGD, NADH fluorescence kinetic, PGE2 substrate. AID 894. P15428. actives 4.3% (n = 150,000); further: potency means the concentration at half of the fitted maximal effect
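NADH formation kinetics: reaction with 30 uM PGE2 and 1 mM NAD+ (final), 20 nM enzyme, Tris-HCl pH 8 with Tween 20, after 15 min compound preincubation at room temperature. Fluorescence change, last versus first of five reads.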
The depositor's hits bear a star; ? = inconclusive; nt = no result shown; [ ] = remark or other dose. Unless noted, the call rests on the fitted dose curve; in most records, active means well fitted inhibition curve with a large enough effect (not every such curve was filed as active); inconclusive means small, poorly fitted or top-dose-only effect, or another doubt; inactive means no such curve, though single readings can be large or run the other way. Unless noted, on the % scale 0 is the no-effect control and ±100 the full control effect.

SMILES	LMNA splice mod	Luc counter	ALDH1A1 inh	PNC assembly inh	HPGD inh
COc1ccccc1N1CCN(c2ccc(-c3ccccc3)nn2)CC1	3%	8.9µM*	?	?	-16%
CCOC(=O)N1CCN(S(=O)(=O)c2cc(OCC)ccc2OCC)CC1	7%	1%	-7%	-9	-11%
CC1(C)CC(=O)C(N=Nc2ccc3ncsc3c2)=C(O)C1	12%	-3%	4.5µM*	-3	-23%
N[C@@H](COP(=O)(O)O)C(=O)O	-10%	-8%	4%	nt	-8%
COc1ccccc1-c1nnc2n1N=C(C)CS2	3%	0%	-4%	-7	-16%
CCOc1ccccc1Nc1nc(-c2sc(NC(=O)c3ccccc3)nc2C)cs1	-2%	-2%	?	25	-22%
Cc1nn(Cc2c(Cl)cccc2Cl)c(C)c1NC(=O)c1cc(C(C)C)on1	?	2%	-6%	-102*	-1%
CCCN1C(=O)C(NC(=O)c2ccncc2)(C(F)(F)F)C2=C1CC(C)(C)CC2=O (centres undefined)	8%	7%	7.1µM*	20	-14%
O=C(Nc1ccccc1Cl)N1CCN(C/C=C/c2ccccc2)CC1	5%	3%	10%	-91*	-3%
CC1(C)CC(=O)C(C=NCC2CCN(C(=O)Nc3ccccc3)CC2)=C(O)C1	nt	-1%	?	nt	-12%
NC(=O)NC(=O)[C@H]1CCCC[C@@H]1C(=O)O	nt	-1%[7.66 µM]	4%[13.5 µM]	nt	-7%
O=S(=O)(O)c1ccc2c(N=Nc3c(O)ccc4ccccc34)cccc2c1	nt	-7%[7.66 µM]	-11%[13.5 µM]	nt	-4%
CC1(C)CC(=O)C(C(C#Cc2ccccc2)C2=C(O)CC(C)(C)CC2=O)=C(O)C1	3%	-2%	6.3µM*	11	7.9µM*
COc1ccc(-n2c(Cc3cccn3C)nnc2SCC(=O)Nc2ccc(F)cc2F)cc1	-2%	3%	10µM*	6	-12%
Cc1c(N=NC2=C(O)CCCC2=O)c(=O)n(-c2ccccc2)n1C	nt	-1%	13µM*	nt	nt
O=C(O)COc1ccc(OCCNC[C@H](O)COc2ccccc2)cc1	nt	nt	9%	nt	nt
CN(CCc1ccccn1)C1CC(=O)N(c2ccc(Cl)cc2)C1=O (centres undefined)	8%	-1%	25µM*	6	-22%
COc1cccc(CNC(=O)CN2C(=O)CSc3c2c(C)nn3-c2ccccc2)c1	-7%[46 µM]	nt	nt	nt	nt
Cn1cc(-c2nnnn2-c2ccccc2)c(=O)c2ccccc21	8%	-1%	7.1µM*	30	-12%
Cc1cccc(NC(=S)Nn2cnnc2)c1C	nt	2%	7.9µM*	nt	nt
Cc1ccnc(N2C(=O)c3ccccc3C2Nc2cccc(C)c2C)c1 (centres undefined)	2%	-2%	-4%	-16	-12%
CCOC(=O)N1CCN(c2c(NCCN3CCN(Cc4ccccc4)CC3)c(=O)c2=O)CC1	7%	-1%	?	5	-29%
CCCN1C(=O)/C(=C/c2ccc(C)o2)SC1=Nc1ccc(OCC)cc1	0%	-3%	7.9µM*	?	-11%
Nc1nc(Nc2ccc(Cl)cc2)nc2ccccc12	-3%	14µM*	?	?	?
Cc1cccc(C)c1NC(=S)NNc1ncc(C(F)(F)F)cc1Cl	7%	-3%	?	20	-5%
SMILES	LMNA splice mod	Luc counter	ALDH1A1 inh	PNC assembly inh	HPGD inh
COc1ccc(CNC(=O)C(=O)NCC(c2cccnc2)N2CCN(c3ccccc3)CC2)cc1 (centres undefined)	5%[46 µM]	nt	nt	nt	nt
Cc1ccc2c(c1)c(=O)c(C(=O)c1ccncc1)cn2CC(=O)Nc1ccc(C(C)C)cc1	16%[46 µM]	nt	nt	nt	nt
O=[N+]([O-])c1ccc(O)c(/C=N\N=C2c3ccccc3-c3ccccc32)c1	?	2%	-8%	?	-18%
O=c1c2cc(-c3ccccc3)sc2ncn1/N=C/c1ccco1	-5%	-3%	?	?	?
COc1ccccc1C1C2=C(N=c3s/c(=C/c4cccc(OCC(=O)O)c4)c(=O)n31)c1ccccc1CC2 (centres undefined)	?	1%	?	170	28µM*
Cc1ccccc1CS(=O)(=O)Cc1ccc(C(=O)NCc2ccco2)o1	5%	0%	-8%	120	1%
CC1(C)CC(=O)C=C(NCCO)C1	-1%	-2%	-1%	2	-5%
CCn1ncc(C(=O)Nc2cccc(Cl)c2)c1C	0%	-2%	-1%	-89*	-4%
Cc1ccc(C2=Nc3ccccc3NC(C)(c3ccc(C)o3)C2)o1 (centres undefined)	13%	0%	22µM*	-8	-16%
COc1cc2c(cc1OC)C(c1ccc(N)cc1)=NNC(=O)C2	nt	-2%	-8%	nt	-20%
O=C1C2C3C=CC(C3)C2C(=O)N1CCc1ccccc1 (centres undefined)	13%	-1%	11µM*	13	-23%
O=C(NNS(=O)(=O)c1ccccc1)C1CCN(S(=O)(=O)c2ccccc2)CC1	5%	-2%	?	11	-5%
Cc1ccc(NC(=O)c2cc(NC(=O)C3CC=CCC3C(=O)O)ccc2N2CCOCC2)cc1 (centres undefined)	0%	2%	13µM*	?	-10%
O=C1/C(=C/c2ccco2)CCC1C1CCCC1 (centres undefined)	nt	-14%	?	nt	nt
CCOC(=O)CSC1=C(C#N)C(c2ccccc2OCC)C(C#N)C(=O)N1 (centres undefined)	?	-2%	?	1	-9%
CC(C)=CC1C(CO)C1(C)C (centres undefined)	-4%	2%	8%	nt	-4%
N#Cc1ccc(CSc2nnc(-c3cccs3)n2-c2ccccc2)cc1	8%	0%	-4%	?	-3%
CN(Cc1cccc(Cl)c1Cl)C(=O)c1ccc(NC(=O)CC#N)cc1	-3%	-2%	-15%	16	18µM*
Cc1ccc2cc(CN(Cc3ccccc3)Cc3nnnn3C3CCCC3)c(=O)[nH]c2c1	?	2%	10µM*	34	-22%
CCOCC(=O)Nc1cc(C(=O)Nc2cc(C)cc(C)c2)ccc1Cl	15%[46 µM]	11µM*	-36%	nt	nt
CC(C)Cn1c(-c2ccco2)csc1=Nc1cccnc1	17%	-3%	13µM*	-29	-15%
O=C(CSc1nc2ccccc2[nH]1)c1ccco1	9%	-9%	-7%	-10	-6%
O=C(O)C(Cc1ccccc1)N1C(=O)/C(=C/c2cccc3ccccc23)SC1=S (centres undefined)	-9%	1%	?	45	14µM*
COc1ccc(OCc2nn3c(-c4ccco4)nnc3s2)cc1	-16%	nt	32µM*	?	nt
CCOC(=O)c1ccccc1NC(=O)CSc1ncc(C(=O)OCC)c(N)n1	2%	-2%	20µM*	-26	-7%
Clc1ccccc1-c1nn2c(Cn3cnc4ccccc43)nnc2s1	-6%	0%	20µM*	-5	14µM*
O=[N+]([O-])c1cccc(S(=O)(=O)c2cccc([N+](=O)[O-])c2)c1	-14%[46 µM]	-1%	-3%	nt	nt
COc1ccc(Br)cc1CN(C)CC(=O)Nc1c(Cl)cccc1Cl	?	0%	14%	?	16µM*

Screening data from PubChem.
